Counter-ions that a name gives are not always drawn.
What was measured:
Details in all cases: 20 µM
[1] = system: Salmonella enterica typhimurium; assay: growth AUC normalised to DMSO control (fraction of control); higher = less growth inhibition, active = hit call of the paper
How it was run: (§1)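 Pathogens were passaged twice under anaerobic conditions, then inoculated into pre-reduced mGAM plates at a starting OD578 of 0.01, with compound at 20 μM and 1% DMSO, and sealed with breathable membranes. For Haemophilus parainfluenzae, the medium was supplemented with hemin and NAD. OD578 was read every hour for 24 h in three biological replicates. Growth-curve AUC was calculated by the trapezoidal rule up to the exponential-to-stationary transition and normalised to DMSO controls on the same plate.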

[2] = system: Shigella flexneri; assay: as above
How it was run: as §1

[3] = system: Vibrio cholerae; assay: as above
How it was run: as §1

[4] = system: Yersinia pseudotuberculosis; assay: as above
How it was run: as §1

[5] = system: P. vulgatus RND KO; assay: growth AUC normalised to DMSO control (median) (fraction of control); higher = less growth inhibition, active = hit call of the paper
How it was run: (§2)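 In 96-well plates of mGAM seeded at OD578 0.01, strains that had been passaged twice overnight without oxygen were exposed to approved-drug library compounds at 20 μM with 1% DMSO. Hourly OD578 readings were taken for 24 h in an anaerobic incubator. The trapezoidal-rule area under the curve, with curves truncated at entry into stationary phase, was expressed relative to same-plate vehicle wells as the median of three biological replicates.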

[6] = system: P. vulgatus WT; assay: as above
How it was run: as §2

[7] = system: S. enterica typhimurium WT; assay: as above
How it was run: as §2

[8] = system: S. enterica typhimurium tolC KO; assay: as above
How it was run: as §2

Measured: growth AUC normalised to DMSO control
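For growth AUC normalised to DMSO control (median) in this document: active when median AUC fell below 0.1.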

CCC[C@@H]1C[C@@H](C(=O)N[C@@H]([C@H]2O[C@H](SC)[C@H](O)[C@@H](O)[C@H]2O)[C@@H](C)O)N(C)C1 [Lincomycin hydrochloride]
active: [1] 0.904 | [5] 0.0196 | [6] 0.0159
inactive: [2] 0.956 | [3] 0.956 | [4] 0.994 | [7] 0.956 | [8] 0.866

Cc1scc2c1N(C(=O)CN1CCN(C)CC1)c1ccccc1NC2=O [Telenzepine dihydrochloride]
inactive: [1] 1.02 | [2] 1.01 | [3] 1.01 | [4] 0.993 | [5] 0.995 | [6] 0.983 | [7] 1.01 | [8] 0.999

C[N+]1(CCCCC[N+]2(C)CCCC2)CCCC1 [Pentolinium bitartrate]
inactive: [1] 0.991 | [2] 1 | [3] 0.874 | [4] 0.994 | [5] 1 | [6] 0.978 | [7] 0.989 | [8] 0.996

CCN1CCC[C@H]1CNC(=O)c1c(OC)ccc(Br)c1OC [Remoxipride hydrochloride]
inactive: [1] 1.01 | [2] 1.04 | [3] 1.03 | [4] 1.01 | [5] 1.03 | [6] 1.06 | [7] 1.01 | [8] 1.01

Cn1nnc2c(C(N)=O)ncn2c1=O [Temozolomide]
inactive: [1] 0.981 | [2] 0.963 | [3] 0.992 | [4] 0.996 | [5] 0.989 | [6] 0.988 | [7] 0.967 | [8] 1.01

CC(C)NC(=N)NC(=N)Nc1ccc(Cl)cc1 [Proguanil hydrochloride]
inactive: [1] 0.959 | [2] 0.962 | [3] 0.985 | [4] 0.992 | [5] 1 | [6] 1.01 | [7] 0.988 | [8] 0.984

COc1cc2nc(N(C)CCCNC(=O)C3CCCO3)nc(N)c2cc1OC (stereo not given) [Alfuzosin hydrochloride]
inactive: [1] 1.01 | [2] 1.03 | [3] 1.06 | [4] 0.978 | [5] 1.02 | [6] 1.08 | [7] 1.01 | [8] 1.01

CN(C)CC/C=C1\c2ccccc2CSc2ccccc21 [Dosulepin hydrochloride]
inactive: [1] 0.992 | [2] 0.995 | [3] 0.952 | [4] 0.998 | [5] 1.03 | [6] 1.02 | [7] 0.996 | [8] 0.942

NS(=O)(=O)c1cc2c(cc1C(F)(F)F)NC(Cc1ccccc1)NS2(=O)=O (stereo not given) [Bendroflumethiazide]
inactive: [1] 1 | [2] 1.01 | [3] 0.997 | [4] 1.01 | [5] 0.962 | [6] 0.977 | [7] 1.01 | [8] 0.993

CCN(Cc1ccncc1)C(=O)C(CO)c1ccccc1 (stereo not given) [Tropicamide]
inactive: [1] 1.01 | [2] 0.987 | [3] 0.995 | [4] 1 | [5] 0.996 | [6] 0.995 | [7] 1.01 | [8] 1

CO[C@@H]1[C@@H](O[C@@H]2O[C@H](C)[C@@H](O[C@H]3C[C@@](C)(O)[C@@H](OC(=O)CC(C)C)[C@H](C)O3)[C@H](N(C)C)[C@H]2O)[C@@H](CC=O)C[C@@H](C)[C@@H](O)/C=C/C=C/C[C@@H](C)OC(=O)C[C@H]1OC(C)=O [Josamycin]
inactive: [2] 0.995 | [4] 0.971 | [7] 0.967
active: [1] 0.937 | [3] 0.0145 | [5] 0.0124 | [6] 0.00854 | [8] 0.0649

CCCOc1ccccc1-c1nc2[nH]nnc2c(=O)[nH]1 [Zaprinast]
inactive: [1] 0.998 | [2] 0.977 | [3] 0.985 | [4] 0.989 | [5] 1 | [6] 1.02 | [7] 1 | [8] 1

COc1ccc([C@@H]2Sc3ccccc3N(CCN(C)C)C(=O)[C@@H]2OC(C)=O)cc1 [Diltiazem hydrochloride]
inactive: [1] 0.998 | [2] 0.969 | [3] 1 | [4] 1.01 | [5] 0.99 | [6] 1 | [7] 0.995 | [8] 0.973

COc1ccccc1OCCNCC(O)COc1cccc2[nH]c3ccccc3c12 (stereo not given) [Carvedilol]
inactive: [1] 1.02 | [2] 1 | [3] 0.994 | [4] 0.997 | [5] 0.995 | [6] 0.989 | [7] 0.994 | [8] 0.944

CN1CCC[C@@H]1CCO[C@](C)(c1ccccc1)c1ccc(Cl)cc1 [Clemastine fumarate]
inactive: [1] 0.999 | [2] 0.969 | [3] 0.926 | [4] 1.02 | [5] 0.944 | [6] 0.947 | [7] 0.998 | [8] 0.925

— the supplement of paper PMC12350171
